# Data published in the supplement of paper PMC9135407.
# Where “and” joins values, the source holds several entries; their conditions need not be identical. Identical values can stand only once. Counter-ions that a name gives are not always drawn. Among all 5,800 compounds or so, about 620 (11%) showed activity. The entries come from a sample that favours actives as a whole. Values without a mark were called inactive.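 Rule for the calls: active = score above a cut-off or among the top three wells of a plate; in these data no inactive exceeds 0.85.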
# System: primary human hepatic stellate cells (donor 1)
# Experiment: scaled lipid accumulation score (0 = DMSO-like, 1 = nortriptyline-like); higher = stronger HSC inactivation (lipid re-accumulation), active = hit call of the paper
# Conditions: 48 h
# [1] = library stock concentration: 10 mM
# [2] = library stock concentration: 3.33 mM
# [3] = library stock concentration: 1 mM
smiles,measurement,setting,value
"Nc1ncnc2c1ncn2[C@@H]1O[C@@H]2COP(=O)(O)O[C@H]2[C@H]1O [Adenosine 3',5'-cyclic monophosphate]",scaled lipid accumulation score,[1],0.281
NC(C(=O)O)C(O)C(=O)O (racemic) [DL-threo-beta-hydroxyaspartic acid],scaled lipid accumulation score,[1],≤ -0.07
O=C[C@@H]1CCCN1C(=O)[C@@H]1CCCN1C(=O)OCc1ccccc1 [Z-prolyl-prolinal],scaled lipid accumulation score,library stock concentration: 15.1 mM,0.107
CO/N=C(\C(=O)N[C@@H]1C(=O)N2C(C(=O)O)=C(CSC(=O)c3ccco3)CS[C@H]12)c1csc(N)n1 [Ceftiofur HCl],scaled lipid accumulation score,[2],0.015
same,scaled lipid accumulation score,[1],≤ 0
CO/N=C(\C(=O)N[C@@H]1C(=O)N2C(C(=O)O)=C(CSC(=O)c3ccco3)CS[C@H]12)c1csc(N)n1,scaled lipid accumulation score,[1],≤ 0
CC[C@H]1OC(=O)[C@H](C)[C@@H](O[C@H]2C[C@@](C)(OC)[C@@H](O)[C@H](C)O2)[C@H](C)[C@@H](O[C@@H]2O[C@H](C)C[C@H](NC)[C@H]2O)[C@](C)(O)C[C@@H](C)CN(C)[C@H](C)[C@@H](O)[C@]1(C)O,scaled lipid accumulation score,[1],0.363
Cc1ccc2c(c1)C(=O)C1(O)CCN(c3ccccc3)C1=N2 (stereo not given) [Blebbistatin],scaled lipid accumulation score,library stock concentration: 17.1 mM,0.072
Cc1ccc2c(c1)C(=O)C1(O)CCN(c3ccccc3)C1=N2 (stereo not given),scaled lipid accumulation score,[3],≤ 0
same,scaled lipid accumulation score,[1],≤ -0.006
"CCCCC[C@H](O)/C=C/[C@@H]1[C@@H](C/C=C\CCCCCC(=O)O)[C@@H](O)C[C@H]1O [1a,1b-dihomo Prostaglandin F2.alpha.]",scaled lipid accumulation score,[3],≤ 0
"CCCCC(C)(C)[C@H](O)/C=C/[C@H]1C=CC(=O)[C@@H]1CCCCCCC(=O)O [16,16-dimethyl Prostaglandin A1]",scaled lipid accumulation score,[3],≤ 0
CCCCCCCC/C=C/CCCCCCCC(=O)O [Elaidic Acid],scaled lipid accumulation score,[3],≤ 0
CNCCC=C1c2ccccc2CCc2ccccc21 [Nortriptyline],scaled lipid accumulation score,[1],0.72
C(=C/CCNC)(/c1c(cccc1)CC2)\c3c2cccc3 [Nortriptyline],scaled lipid accumulation score,library stock concentration: 7.6 mM,0.971 (active)
Cl.C(=C\CCNC)(/c1c(cccc1)CC2)\c3c2cccc3 [Nortriptyline hydrochloride],scaled lipid accumulation score,,1.13 (active)
CNCCC=C1c2ccccc2CCc2ccccc21.Cl,scaled lipid accumulation score,[1],1.02 (active)
c1ccc(\C(\c2c3cccc2)=C\CCNC)c(C=C3)c1 [Norcyclobenzaprine],scaled lipid accumulation score,,1.13 (active)
OCc1ccccc1,scaled lipid accumulation score,[1],≤ 0
CC(=O)N[C@@H](Cc1c[nH]c2ccccc12)C(N)=O [Acetyltryptophanamide],scaled lipid accumulation score,[1],≤ 0
COc1ccc2c(Oc3ccc(NC(=O)c4c(C)n(CC(C)(C)O)n(-c5ccccc5)c4=O)nc3)ccnc2c1,scaled lipid accumulation score,[2],≤ 0
same,scaled lipid accumulation score,[1],≤ 0
C[C@H](Cc1ccc(O)c(O)c1)[C@@H](C)Cc1ccc(O)c(O)c1,scaled lipid accumulation score,[1],≤ -0.055
COCCCN1CCC(NC(=O)c2cc(Cl)c(N)c3c2OCC3)CC1 [Prucalopride Succinat],scaled lipid accumulation score,[2],0.028
same,scaled lipid accumulation score,[1],0.03
COCCCN1CCC(NC(=O)c2cc(Cl)c(N)c3c2OCC3)CC1 [Prucalopride],scaled lipid accumulation score,[2],≤ 0
same,scaled lipid accumulation score,[1],≤ 0
CC1(C)O[C@H]2CC(=O)OC[C@]23[C@H]2CC[C@@]4(C)[C@H](c5ccoc5)OC(=O)[C@H]5O[C@]54[C@]2(C)C(=O)C[C@@H]13 [Limonin],scaled lipid accumulation score,[2],≤ 0
same,scaled lipid accumulation score,[1],0.008
O=C(O)CCC/C=C/C[C@@H]1[C@@H](CC[C@@H](O)CCc2ccccc2)[C@H](O)C[C@@H]1O [5-trans Latanoprost (free acid)],scaled lipid accumulation score,[3],≤ 0
O=C1O[C@H]([C@@H](O)CO)C([O-])=C1O.[Na+] [Sodium ascorbate],scaled lipid accumulation score,[2],≤ 0
same,scaled lipid accumulation score,[1],≤ -0.001
CCCCC[C@H](O)/C=C/[C@H]1C(=O)C[C@H](O)[C@@H]1C/C=C\CCCC(=O)OCC(O)CO (stereo not given in full) [Prostaglandin D2-1-glyceryl ester],scaled lipid accumulation score,[3],≤ 0
CN1C(=O)C(Cc2c[nH]c3ccccc23)NC1=S (stereo not given) [Necrostatin-1],scaled lipid accumulation score,library stock concentration: 80 uM,0.008
same,scaled lipid accumulation score,library stock concentration: 400 uM,≤ 0
same,scaled lipid accumulation score,library stock concentration: 2 mM,≤ 0
same,scaled lipid accumulation score,[2],≤ -0.009 and ≤ 0
same,scaled lipid accumulation score,[1],≤ 0 and 0.03
CCCc1c(OCCCCc2nnn[nH]2)ccc(C(C)=O)c1O,scaled lipid accumulation score,[3],≤ 0 and ≤ -0.021
same,scaled lipid accumulation score,[1],0.011
COc1cc2c(cc1OC)-c1c/c(=N\c3c(C)cc(C)cc3C)n(C)c(=O)n1CC2 [Trequinsin],scaled lipid accumulation score,library stock concentration: 4.9 mM,0.164
same,scaled lipid accumulation score,library stock concentration: 12.3 mM,0.244
COc1cc2c(cc1OC)-c1c/c(=N\c3c(C)cc(C)cc3C)n(C)c(=O)n1CC2 [Trequinsin hydrochloride],scaled lipid accumulation score,[1],0.494 and 0.174
C#CC(N)CCC(=O)O (stereo not given) [gamma-Acetylinic GABA],scaled lipid accumulation score,[1],0.037
"C1CCC2(CC1)CCNCC2 [4,4-Pentamethylenepiperidine hydrochloride]",scaled lipid accumulation score,[1],0.028
CCCCCCCCCCCCCCCCCCCCCC(=O)NCCS(=O)(=O)O [N-Docosanoyl Taurine],scaled lipid accumulation score,[3],≤ 0
C(=C/CCNC)(/c1c2cccc1)\c3c(cccc3)CC2.Cl [Nortriptyline hydrochloride],scaled lipid accumulation score,[1],1.04 (active)
N[C@H]1CCN(O)C1=O,scaled lipid accumulation score,[1],≤ 0
NCc1cccc2ccncc12 [8-Isoquinoline methanamine (hydrochloride)],scaled lipid accumulation score,[3],0.003
CCCCCCNC(=O)Nc1ccc(S(=O)(=O)Nc2ccc(CCNC[C@H](O)COc3ccc(O)cc3)cc2)cc1,scaled lipid accumulation score,[1],0.462
